# Laboratory results reported in PMC7862700, “An all-to-all approach to the identification of sequence-specific readers for epigenetic DNA modifications on cytosine”.
# Experiments:
# Assay in all cases: DAPPL (digital affinity profiling via proximity ligation, sequencing); 10 mM Tris-HCl pH 7.5, 50 mM NaCl, 1 mM DTT, 4% glycerol, room temperature, 30 min; GST-TFs on glutathione beads, 16-mer random dsDNA library, 0.1% formaldehyde crosslink after washing; high values mean tight binding
# FEV = target: T1, FEV (Homo sapiens, UniProt Q99581 1-238); conditions: protein: recombinant; tags: N-terminal GST; dsDNA, one strand shown
# T1 sequence: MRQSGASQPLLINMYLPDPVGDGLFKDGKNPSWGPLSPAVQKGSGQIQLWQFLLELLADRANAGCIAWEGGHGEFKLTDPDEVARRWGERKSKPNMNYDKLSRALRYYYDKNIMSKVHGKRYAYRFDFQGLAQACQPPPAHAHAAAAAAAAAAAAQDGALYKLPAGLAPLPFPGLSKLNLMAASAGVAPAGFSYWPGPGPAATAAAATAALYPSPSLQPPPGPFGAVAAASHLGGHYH
# Summary of the method: (§1)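 A tag-only sample was pooled with DNA-barcoded human transcription factors that had been expressed in yeast as GST fusions and captured on glutathione beads. The pools were incubated for 30 min at room temperature with 200 nmole of a random double-stranded 16-mer DNA library in Tris/NaCl/DTT/glycerol buffer, then washed, crosslinked with 0.1% formaldehyde, proximity-ligated (BsaI/T4 ligase, 1 h, 37 °C), PCR-amplified and sequenced on an Illumina NextSeq500. Binding signal is each hexamer's read frequency for a factor divided by its frequency for the tag-only sample.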
# ETV5 = ETV5 (Homo sapiens, UniProt P41161 1-510); conditions: protein: recombinant; tags: N-terminal GST; dsDNA, one strand shown
# ETV5, sequence (P41161 whole entry): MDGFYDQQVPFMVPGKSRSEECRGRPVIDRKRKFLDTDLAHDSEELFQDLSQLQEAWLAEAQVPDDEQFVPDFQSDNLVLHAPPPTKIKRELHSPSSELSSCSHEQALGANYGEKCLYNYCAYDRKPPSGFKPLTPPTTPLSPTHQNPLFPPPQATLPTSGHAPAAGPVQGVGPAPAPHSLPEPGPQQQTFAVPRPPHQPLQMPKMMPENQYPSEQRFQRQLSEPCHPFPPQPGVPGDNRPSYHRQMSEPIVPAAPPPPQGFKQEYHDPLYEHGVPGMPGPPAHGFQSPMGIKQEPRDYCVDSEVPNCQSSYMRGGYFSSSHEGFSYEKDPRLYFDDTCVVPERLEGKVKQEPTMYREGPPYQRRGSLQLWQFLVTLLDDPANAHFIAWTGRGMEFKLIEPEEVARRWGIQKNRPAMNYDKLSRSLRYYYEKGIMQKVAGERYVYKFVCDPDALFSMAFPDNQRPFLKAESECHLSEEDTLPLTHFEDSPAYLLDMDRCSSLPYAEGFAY
# Summary of the method: as §1
# HSF1 = HSF1 (Homo sapiens, UniProt Q00613 1-529); conditions: protein: recombinant; tags: N-terminal GST; chain copies: 3; dsDNA, one strand shown
# HSF1, sequence (Q00613 whole entry): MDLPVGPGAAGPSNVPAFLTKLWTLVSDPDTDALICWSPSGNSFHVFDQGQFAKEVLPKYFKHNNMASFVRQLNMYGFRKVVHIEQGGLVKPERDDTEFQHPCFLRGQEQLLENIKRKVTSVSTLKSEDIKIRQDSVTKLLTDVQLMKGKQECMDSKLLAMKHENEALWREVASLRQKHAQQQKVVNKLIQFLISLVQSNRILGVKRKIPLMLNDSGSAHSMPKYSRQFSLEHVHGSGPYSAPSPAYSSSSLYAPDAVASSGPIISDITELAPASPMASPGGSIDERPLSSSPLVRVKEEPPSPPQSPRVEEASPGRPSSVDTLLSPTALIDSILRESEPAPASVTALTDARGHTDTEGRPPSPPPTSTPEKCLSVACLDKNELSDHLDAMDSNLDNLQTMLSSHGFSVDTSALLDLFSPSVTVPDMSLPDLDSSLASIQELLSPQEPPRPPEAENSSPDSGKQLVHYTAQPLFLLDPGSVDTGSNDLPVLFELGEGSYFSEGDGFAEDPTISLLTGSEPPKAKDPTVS
# Summary of the method: as §1
# SPIC = target: T2, SPIC (Homo sapiens, UniProt Q8N5J4 1-248); conditions: protein: recombinant; tags: N-terminal GST; dsDNA, one strand shown
# T2 sequence: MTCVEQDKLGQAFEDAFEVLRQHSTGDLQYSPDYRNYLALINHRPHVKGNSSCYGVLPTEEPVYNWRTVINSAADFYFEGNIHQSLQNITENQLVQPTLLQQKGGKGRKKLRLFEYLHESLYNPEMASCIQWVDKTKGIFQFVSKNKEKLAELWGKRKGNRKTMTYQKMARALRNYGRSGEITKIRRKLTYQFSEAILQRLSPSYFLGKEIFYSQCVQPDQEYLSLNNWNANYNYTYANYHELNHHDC
# Summary of the method: as §1
# ELF4 = ELF4 (Homo sapiens, UniProt Q99607 1-663); conditions: protein: recombinant; tags: N-terminal GST; dsDNA, one strand shown
# ELF4, sequence (Q99607 whole entry): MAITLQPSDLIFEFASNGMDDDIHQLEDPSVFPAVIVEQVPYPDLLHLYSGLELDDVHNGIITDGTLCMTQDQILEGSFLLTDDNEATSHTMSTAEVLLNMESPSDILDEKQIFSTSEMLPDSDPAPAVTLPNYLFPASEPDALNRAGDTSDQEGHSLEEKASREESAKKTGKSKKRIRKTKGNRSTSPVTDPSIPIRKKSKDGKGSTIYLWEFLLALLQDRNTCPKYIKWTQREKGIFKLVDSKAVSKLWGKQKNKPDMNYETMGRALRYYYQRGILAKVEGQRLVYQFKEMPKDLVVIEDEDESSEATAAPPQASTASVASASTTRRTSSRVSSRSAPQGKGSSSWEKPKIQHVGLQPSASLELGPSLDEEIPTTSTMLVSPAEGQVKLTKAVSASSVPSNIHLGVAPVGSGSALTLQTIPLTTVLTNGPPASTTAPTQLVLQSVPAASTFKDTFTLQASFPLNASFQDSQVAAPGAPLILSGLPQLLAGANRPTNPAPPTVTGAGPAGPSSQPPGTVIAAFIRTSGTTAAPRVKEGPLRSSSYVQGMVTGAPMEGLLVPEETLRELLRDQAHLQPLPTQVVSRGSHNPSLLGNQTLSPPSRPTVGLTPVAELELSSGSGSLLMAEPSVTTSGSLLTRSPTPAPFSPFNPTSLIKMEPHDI
# Summary of the method: as §1
# ELK4 = target: T3, ELK4 (Homo sapiens, UniProt P28324-2 1-405); conditions: protein: recombinant; tags: N-terminal GST; dsDNA, one strand shown
# T3 sequence: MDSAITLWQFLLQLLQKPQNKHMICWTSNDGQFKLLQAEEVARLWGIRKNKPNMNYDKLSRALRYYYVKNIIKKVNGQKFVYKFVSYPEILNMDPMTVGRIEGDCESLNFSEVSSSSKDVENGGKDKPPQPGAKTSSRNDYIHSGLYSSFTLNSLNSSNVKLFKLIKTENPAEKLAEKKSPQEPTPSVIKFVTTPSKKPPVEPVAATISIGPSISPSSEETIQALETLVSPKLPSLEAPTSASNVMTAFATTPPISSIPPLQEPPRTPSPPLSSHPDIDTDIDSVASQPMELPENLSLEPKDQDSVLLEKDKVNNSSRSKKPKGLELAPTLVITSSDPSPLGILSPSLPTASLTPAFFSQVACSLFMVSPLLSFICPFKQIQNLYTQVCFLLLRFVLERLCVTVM
# Summary of the method: as §1
# ETV2 = target: T4, ETV2 (Homo sapiens, UniProt O00321 1-342); conditions: protein: recombinant; tags: N-terminal GST; dsDNA, one strand shown
# T4 sequence: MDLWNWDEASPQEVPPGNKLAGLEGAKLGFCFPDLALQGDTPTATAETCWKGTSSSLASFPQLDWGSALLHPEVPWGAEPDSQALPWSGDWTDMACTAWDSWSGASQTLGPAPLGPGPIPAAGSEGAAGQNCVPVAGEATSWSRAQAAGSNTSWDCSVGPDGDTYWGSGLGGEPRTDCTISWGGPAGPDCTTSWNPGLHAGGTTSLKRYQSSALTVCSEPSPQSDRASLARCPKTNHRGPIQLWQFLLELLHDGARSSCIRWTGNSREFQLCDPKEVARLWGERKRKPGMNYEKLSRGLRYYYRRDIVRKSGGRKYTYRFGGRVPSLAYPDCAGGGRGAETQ
# Summary of the method: as §1
# ELF3 = target: T5, ELF3 (Homo sapiens, UniProt P78545 1-371); conditions: protein: recombinant; tags: N-terminal GST; dsDNA, one strand shown
# T5 sequence: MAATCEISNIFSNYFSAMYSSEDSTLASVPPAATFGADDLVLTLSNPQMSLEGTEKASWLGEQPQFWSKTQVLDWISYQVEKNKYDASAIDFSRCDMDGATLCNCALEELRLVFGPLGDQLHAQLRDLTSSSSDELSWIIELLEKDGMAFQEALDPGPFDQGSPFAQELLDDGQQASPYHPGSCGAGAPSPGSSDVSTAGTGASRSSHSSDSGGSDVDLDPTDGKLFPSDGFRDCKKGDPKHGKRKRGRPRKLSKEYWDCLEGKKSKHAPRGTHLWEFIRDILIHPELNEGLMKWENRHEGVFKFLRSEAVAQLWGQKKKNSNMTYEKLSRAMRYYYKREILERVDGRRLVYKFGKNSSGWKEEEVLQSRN
# Summary of the method: as §1
# CRX = CRX (Homo sapiens, UniProt O43186 1-299); conditions: protein: recombinant; tags: N-terminal GST; dsDNA, one strand shown
# CRX, sequence (O43186 whole entry): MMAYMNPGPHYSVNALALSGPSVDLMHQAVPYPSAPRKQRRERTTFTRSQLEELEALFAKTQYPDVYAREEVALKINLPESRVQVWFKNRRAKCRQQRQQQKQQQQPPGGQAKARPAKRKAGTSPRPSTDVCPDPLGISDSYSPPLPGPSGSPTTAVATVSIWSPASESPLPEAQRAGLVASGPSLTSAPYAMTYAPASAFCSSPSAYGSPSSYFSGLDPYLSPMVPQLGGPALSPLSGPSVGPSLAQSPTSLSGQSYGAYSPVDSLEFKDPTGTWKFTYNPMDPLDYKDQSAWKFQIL
# Summary of the method: as §1
# ETV1 = ETV1 (Homo sapiens, UniProt P50549 1-477); conditions: protein: recombinant; tags: N-terminal GST; dsDNA, one strand shown
# ETV1, sequence (P50549 whole entry): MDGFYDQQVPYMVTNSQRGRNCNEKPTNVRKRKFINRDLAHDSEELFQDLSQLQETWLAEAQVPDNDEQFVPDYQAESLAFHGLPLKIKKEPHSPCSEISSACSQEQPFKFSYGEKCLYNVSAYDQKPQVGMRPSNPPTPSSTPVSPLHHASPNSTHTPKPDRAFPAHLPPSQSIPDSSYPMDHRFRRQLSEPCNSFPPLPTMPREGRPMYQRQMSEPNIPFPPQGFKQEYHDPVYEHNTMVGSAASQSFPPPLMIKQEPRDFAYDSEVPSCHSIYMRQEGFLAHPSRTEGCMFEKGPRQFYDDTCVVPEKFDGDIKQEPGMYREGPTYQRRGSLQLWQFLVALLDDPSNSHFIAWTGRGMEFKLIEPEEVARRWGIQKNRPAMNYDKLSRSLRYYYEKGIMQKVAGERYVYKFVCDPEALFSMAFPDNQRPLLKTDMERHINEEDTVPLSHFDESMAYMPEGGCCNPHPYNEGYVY
# Summary of the method: as §1
sequence,measurement,setting,value
AAGAAA,binding signal,FEV,"1.15 fold enrichment (6-mer frequency, TF over GST control)"
same,binding signal,ETV5,"1.19 fold enrichment (6-mer frequency, TF over GST control)"
same,binding signal,HSF1,"1.75 fold enrichment (6-mer frequency, TF over GST control)"
same,binding signal,SPIC,"1.19 fold enrichment (6-mer frequency, TF over GST control)"
same,binding signal,ELF4,"1.19 fold enrichment (6-mer frequency, TF over GST control)"
same,binding signal,ELK4,"1.18 fold enrichment (6-mer frequency, TF over GST control)"
same,binding signal,ETV2,"1.18 fold enrichment (6-mer frequency, TF over GST control)"
same,binding signal,ELF3,"1.23 fold enrichment (6-mer frequency, TF over GST control)"
same,binding signal,CRX,"1.29 fold enrichment (6-mer frequency, TF over GST control)"
same,binding signal,ETV1,"1.2 fold enrichment (6-mer frequency, TF over GST control)"
